The first test can be described thus: small-molecule binders of probe aNOTCH3, primary screen, biochemical, small-molecule microarray, 635/667 nm fluorescence (AID 1120).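 Also: probe is a biotin-tagged antibody raised against NOTCH3 rather than NOTCH3 protein; score merges spot fluorescence near 667 nm with spot signal to noise.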 The following applies: higher = more signal.
In turn, `COC(=O)[C@@H]1N=C(c2ccc(OCCCO)cc2)O[C@@H]1C` showed a composite z-score of 0.0893.
In turn, `C=C[C@H]1C(C(=O)OCC)=CC[C@@H](c2ccccc2)N1S(=O)(=O)c1ccc(C)cc1` returned a composite z-score of 0.382.
In turn, `CC(c1ccccc1)C(O)C1C=CC2C(=O)N(C)C(=O)C2N1Nc1ccccc1` (stereo not given) showed a composite z-score of 0.5.
The same measure, in the same setting: the same measure for `NC(=O)NCC#Cc1ccc2c(c1)[C@]1(C(=O)N2)[C@H](c2ccccc2OCCO)N2[C@H](c3ccccc3)[C@H](c3ccccc3)OC(=O)[C@H]2[C@@H]1C(=O)NC[C@H](O)c1ccccc1`: -0.143.
In turn, `CCCCC[C@H]1OC[C@@]23C=C(Br)[C@@H](CC12)[C@@]1(CO1)C3=O` (stereo not given in full) returned a composite z-score of -0.126.
Turning to `CCC#CCN(Cc1ccccc1Br)[C@H](/C=C/C1CC1)[C@@H](O)Cc1ccccc1`, the composite z-score was -0.262.
Consider `COC(=O)C(CC#Cc1ccc2c(c1)[C@]1(C(=O)N2)[C@H](c2ccc(O)cc2)N2[C@H](c3ccccc3)[C@H](c3ccccc3)OC(=O)[C@H]2[C@@H]1C(=O)NC[C@H](O)c1ccccc1)C(=O)OC`, for which the composite z-score came to 0.0948.
Still for that read-out and setting: with `CCCCC(O)C1C=CC2C(=O)N(C)C(=O)C2N1N(c1ccccc1)c1ccccc1` (stereo not given) the figure was 0.183.
`O=C1[C@H]2C=C(I)[C@H](C[C@@H]2OCCOCCO)[C@@]12CO2` had a composite z-score of -0.0299.
In turn, `C=CC[C@]1(C(=O)N2CCCCC2)N=C(c2ccc(OCCCO)cc2)O[C@H]1c1ccccc1CN=[N+]=[N-]` came in with a composite z-score of 0.405.
`COC(=O)[C@@]1(Cc2ccc(OC)cc2)[C@H]2c3cc(C(=O)N4CCCC4)n(CCO)c3C[C@H]2CN1C(=O)c1ccccc1`: the composite z-score amounted to 0.302.
`C=CC[C@]1(C(=O)N2CCOCC2)COC(c2ccc(OCCCO)cc2)=N1` came in with a composite z-score of 0.298.
The compound `CN(C)C(=O)[C@]1(CCC(=O)OC(C)(C)C)N=C(c2ccc(OCCCO)cc2)O[C@@H]1c1ccccc1CN=[N+]=[N-]` displayed a composite z-score of 0.0749.
Compound `CO[C@H]1O[C@H](CO)[C@@H](OC(=O)Nc2ccc3c(c2)OCO3)[C@H](OC(=O)Nc2ccc3c(c2)OCO3)[C@@H]1OC(=O)Nc1ccc2c(c1)OCO2` displayed a composite z-score of 0.0789.
On to `C=C[C@@H](OC)[C@H](OC(=O)Nc1ccc(OC)cc1)c1ccc(O)c(F)c1`, for which the composite z-score is -0.0581.
For the compound `COC(=O)c1c(CC[C@@H](CO)NC(=O)N[C@@H](C)Cn2cc(-c3ccccn3)nn2)oc(C(C)=O)c1C(=O)OC`, the composite z-score came to 0.11.
`CCCC[C@@H](O)C1=C(COC)C[C@H]2C(=O)N(Cc3ccccc3)C(=O)[C@H]2[C@H]1CO` registered a composite z-score of -0.214.
For `CCCN1C(=O)[C@]2(Cc3ccccc31)N=C(c1ccc(OCCCO)cc1)O[C@@H]2c1ccccc1`, the composite z-score is 0.247.
In turn, `CCOC(=O)C[C@H]1[C@H](OC(=O)c2ccc(C(=O)c3ccccc3)cc2)[C@@H](NC(=O)C2CCCCC2)c2cc(OCCCO)ccc2N1C(=O)c1ccc2ccccc2n1` returned a composite z-score of -0.0647.
Take `COc1cccc(C)c1NC(=O)O[C@H]1[C@H](OC(=O)Nc2ccc3c(c2)OCO3)[C@@H](OC(=O)Nc2ccc3c(c2)OCO3)[C@@H](OC)O[C@@H]1CO`: the composite z-score amounted to 0.508.
Same read-out and setting: with `CC(C)(C)OC(=O)COc1cccc(C(=O)CCN2CCOCC2)c1` the figure was -0.0119; with `CC(C)NC(=O)[C@@]1(C)c2ccccc2C(=O)N(Cc2ccc(OC(F)(F)F)cc2)[C@H]1c1ccc(CO)cc1`, -0.367; with `COc1cc2c(cc1O)C(c1cccs1)N(Cc1cc3c(cc1Br)OCO3)CC2` (stereo not given), 0.0438.
Take `CCCCNC(=O)c1ccc(C#CC(C)(C)C)c(OC(C)=O)c1`: the composite z-score was 0.0744.
The same measure, in the same setting: with `CCCC1(C(=O)OC)C=C2C(=C(C)C(=O)C2C)CN1` (stereo not given) the figure was 0.0416; with `O=C(C1N=C(c2ccc(OCCCO)cc2)N(c2ccccc2)O1)N1CCCCC1` (stereo not given), 0.304; with `CCCCN1CC=CC23O[C@@H]4/C=C\CCC(C)OC(=O)C4[C@H]2C(=O)N(CCCO)[C@@H]3C1=O` (stereo not given in full), -0.41.
Take `Cc1ccc(S[C@]2(C(=O)NCC(F)(F)F)CC(=O)N(Cc3cc(C(F)(F)F)cc(C(F)(F)F)c3)[C@@H]2c2ccc(CO)cc2)cc1`: the composite z-score is -0.229.
In the case of `COC(=O)[C@@]1(Cc2ccc(F)cc2)[C@H]2c3cc(C(=O)N(C)C)n(CCc4ccc(OC)c(Br)c4)c3C[C@H]2CN1C(=O)c1ccccc1`, the composite z-score came out at 0.613.
In turn, `O=C(NCCN1CCOCC1)[C@@H]1c2ccccc2C(=O)N(Cc2ccccc2Cl)[C@H]1c1ccc(CO)cc1` yielded a composite z-score of -0.224.
`CCCCCN1CC=CC23O[C@@H]4/C=C\CCCOC(=O)C4[C@H]2C(=O)N(C(C)CO)[C@@H]3C1=O` (stereo not given in full) displayed a composite z-score of -0.427.
`COc1ccc(CCNC(=O)[C@@H]2c3ccccc3C(=O)N(C3CCCCC3)[C@H]2c2ccc(CO)cc2)cc1` returned a composite z-score of -0.119.
`C=CCNC(=O)[C@H]1[C@@H]2C(=O)O[C@@H](c3ccccc3)[C@@H](c3ccccc3)N2[C@@H](c2ccccc2OCCO)[C@]12C(=O)N(C(=O)OCCOC)c1ccc(C#CC3(O)CCCCCC3)cc12` showed a composite z-score of 0.0225.
The compound `C#Cc1cc2ccccc2oc1=O` had a composite z-score of -0.437.
`CCCC=C(CCC)[C@@H](NS(=O)(=O)CC12CCC(CC1=O)C2(C)C)c1ccc(C(=O)OC)cc1` (stereo not given in full) registered a composite z-score of 0.344.

The next test in a line: small-molecule binders of probe aNOTCH2, primary screen, biochemical, small-molecule microarray, 635/667 nm fluorescence (AID 1121).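 Also: score merges feature fluorescence read at 667 nm with its signal to noise.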 The following applies: higher = more signal.
For the compound `COC(=O)[C@@H]1N=C(c2ccc(OCCCO)cc2)O[C@@H]1C`, the composite z-score was -0.082.
`C=C[C@H]1C(C(=O)OCC)=CC[C@@H](c2ccccc2)N1S(=O)(=O)c1ccc(C)cc1` yielded a composite z-score of -0.0345.
As for `CC(c1ccccc1)C(O)C1C=CC2C(=O)N(C)C(=O)C2N1Nc1ccccc1` (stereo not given), the composite z-score is -0.0067.
`NC(=O)NCC#Cc1ccc2c(c1)[C@]1(C(=O)N2)[C@H](c2ccccc2OCCO)N2[C@H](c3ccccc3)[C@H](c3ccccc3)OC(=O)[C@H]2[C@@H]1C(=O)NC[C@H](O)c1ccccc1` came in with a composite z-score of -0.103.
Take `CCCCC[C@H]1OC[C@@]23C=C(Br)[C@@H](CC12)[C@@]1(CO1)C3=O` (stereo not given in full): the composite z-score is -0.0907.
For the compound `CCC#CCN(Cc1ccccc1Br)[C@H](/C=C/C1CC1)[C@@H](O)Cc1ccccc1`, the composite z-score was -0.176.
On the same count and under the same terms, the same measure for `COC(=O)C(CC#Cc1ccc2c(c1)[C@]1(C(=O)N2)[C@H](c2ccc(O)cc2)N2[C@H](c3ccccc3)[C@H](c3ccccc3)OC(=O)[C@H]2[C@@H]1C(=O)NC[C@H](O)c1ccccc1)C(=O)OC`: -0.0956.
The same measure, in the same setting: the same measure for `CCCCC(O)C1C=CC2C(=O)N(C)C(=O)C2N1N(c1ccccc1)c1ccccc1` (stereo not given): 0.0203.
Compound `O=C1[C@H]2C=C(I)[C@H](C[C@@H]2OCCOCCO)[C@@]12CO2` displayed a composite z-score of -0.173.
The compound `C=CC[C@]1(C(=O)N2CCCCC2)N=C(c2ccc(OCCCO)cc2)O[C@H]1c1ccccc1CN=[N+]=[N-]` yielded a composite z-score of -0.147.
`COC(=O)[C@@]1(Cc2ccc(OC)cc2)[C@H]2c3cc(C(=O)N4CCCC4)n(CCO)c3C[C@H]2CN1C(=O)c1ccccc1`: the composite z-score turned out to be 0.0918.
In the case of `C=CC[C@]1(C(=O)N2CCOCC2)COC(c2ccc(OCCCO)cc2)=N1`, the composite z-score is -0.13.
Compound `CN(C)C(=O)[C@]1(CCC(=O)OC(C)(C)C)N=C(c2ccc(OCCCO)cc2)O[C@@H]1c1ccccc1CN=[N+]=[N-]` displayed a composite z-score of -0.0037.
Regarding `CO[C@H]1O[C@H](CO)[C@@H](OC(=O)Nc2ccc3c(c2)OCO3)[C@H](OC(=O)Nc2ccc3c(c2)OCO3)[C@@H]1OC(=O)Nc1ccc2c(c1)OCO2`, the composite z-score is -0.0349.
As for `C=C[C@@H](OC)[C@H](OC(=O)Nc1ccc(OC)cc1)c1ccc(O)c(F)c1`, the composite z-score is -0.2.
The same measure, in the same setting: the same measure for `COC(=O)c1c(CC[C@@H](CO)NC(=O)N[C@@H](C)Cn2cc(-c3ccccn3)nn2)oc(C(C)=O)c1C(=O)OC`: -0.0995.
The same measure, in the same setting: with `CCCC[C@@H](O)C1=C(COC)C[C@H]2C(=O)N(Cc3ccccc3)C(=O)[C@H]2[C@H]1CO` the figure was -0.0668.
Same read-out and setting: with `CCCN1C(=O)[C@]2(Cc3ccccc31)N=C(c1ccc(OCCCO)cc1)O[C@@H]2c1ccccc1` the figure was -0.125.
Compound `CCOC(=O)C[C@H]1[C@H](OC(=O)c2ccc(C(=O)c3ccccc3)cc2)[C@@H](NC(=O)C2CCCCC2)c2cc(OCCCO)ccc2N1C(=O)c1ccc2ccccc2n1` registered a composite z-score of -0.102.
Same read-out and setting: with `COc1cccc(C)c1NC(=O)O[C@H]1[C@H](OC(=O)Nc2ccc3c(c2)OCO3)[C@@H](OC(=O)Nc2ccc3c(c2)OCO3)[C@@H](OC)O[C@@H]1CO` the figure was -0.0714; with `CC(C)(C)OC(=O)COc1cccc(C(=O)CCN2CCOCC2)c1`, -0.074.
On the same count and under the same terms, the same measure for `CC(C)NC(=O)[C@@]1(C)c2ccccc2C(=O)N(Cc2ccc(OC(F)(F)F)cc2)[C@H]1c1ccc(CO)cc1`: -0.0995.
Compound `COc1cc2c(cc1O)C(c1cccs1)N(Cc1cc3c(cc1Br)OCO3)CC2` (stereo not given) displayed a composite z-score of -0.0397.
The compound `CCCCNC(=O)c1ccc(C#CC(C)(C)C)c(OC(C)=O)c1` gave a composite z-score of -0.181.
`CCCC1(C(=O)OC)C=C2C(=C(C)C(=O)C2C)CN1` (stereo not given) showed a composite z-score of -0.0936.
Compound `O=C(C1N=C(c2ccc(OCCCO)cc2)N(c2ccccc2)O1)N1CCCCC1` (stereo not given) came in with a composite z-score of 0.116.
On the same count and under the same terms, with `CCCCN1CC=CC23O[C@@H]4/C=C\CCC(C)OC(=O)C4[C@H]2C(=O)N(CCCO)[C@@H]3C1=O` (stereo not given in full) the figure was -0.171; with `Cc1ccc(S[C@]2(C(=O)NCC(F)(F)F)CC(=O)N(Cc3cc(C(F)(F)F)cc(C(F)(F)F)c3)[C@@H]2c2ccc(CO)cc2)cc1`, -0.164; with `COC(=O)[C@@]1(Cc2ccc(F)cc2)[C@H]2c3cc(C(=O)N(C)C)n(CCc4ccc(OC)c(Br)c4)c3C[C@H]2CN1C(=O)c1ccccc1`, 0.363.
The compound `O=C(NCCN1CCOCC1)[C@@H]1c2ccccc2C(=O)N(Cc2ccccc2Cl)[C@H]1c1ccc(CO)cc1` returned a composite z-score of -0.0986.
For the compound `CCCCCN1CC=CC23O[C@@H]4/C=C\CCCOC(=O)C4[C@H]2C(=O)N(C(C)CO)[C@@H]3C1=O` (stereo not given in full), the composite z-score was -0.169.
Take `COc1ccc(CCNC(=O)[C@@H]2c3ccccc3C(=O)N(C3CCCCC3)[C@H]2c2ccc(CO)cc2)cc1`: the composite z-score was -0.0317.
Compound `C=CCNC(=O)[C@H]1[C@@H]2C(=O)O[C@@H](c3ccccc3)[C@@H](c3ccccc3)N2[C@@H](c2ccccc2OCCO)[C@]12C(=O)N(C(=O)OCCOC)c1ccc(C#CC3(O)CCCCCC3)cc12` registered a composite z-score of 0.0018.
`C#Cc1cc2ccccc2oc1=O` yielded a composite z-score of -0.126.
`CCCC=C(CCC)[C@@H](NS(=O)(=O)CC12CCC(CC1=O)C2(C)C)c1ccc(C(=O)OC)cc1` (stereo not given in full): the composite z-score stood at 0.0727.
